High-throughput results: PubChem BioAssay, National Center for Advancing Translational Sciences (NCATS)
Shown are actives, neighbours in structure and some others; about 5.7% of the full set was active somewhere.
HEK293 tox: cytotoxic in the GLP-1 receptor inverse agonist counter-screen; HEK293 cAMP-luciferase reporter cells, luminescence, 24 h; Potency, µM (titrated, usually from 38.3 µM), for inactives: at the highest dose activity change, negative = inhibition, most hits filed as inhibitors; 0.13% of 410,000 active;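 also: loss of luciferase light is scored as toxicity; potency is read from the fitted curve at half-maximal effect; % is scaled to controls: 0 for no effect and ±100 for the full control effect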
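Here, cytotoxicity is scored as loss of luminescence. The MLSMR collection was tested on cells seeded in medium containing 10% Nu serum, with a 24 hr compound exposure preceded by 12 hours of culture.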
ClpP mod: qHTS Assay for Activators of ClpP; ATP-dependent Clp protease proteolytic subunit (Bacillus subtilis (strain 168)), P80244; purified B. subtilis ClpP, FRET peptide cleavage, 20 min; Potency, µM (series often up to 57.5 µM), for inactives: at the highest dose activity change, negative = active; 1.9% of 340,000 active; active = well fitted falling curve with a large enough effect; inconclusive = small, poorly fitted or top-dose-only effect; inactive = no such curve, though single readings can be large or run the other way; also: potency is read from the fitted curve at half-maximal effect; the source files actives as falling curves though it sought activators and does not explain the sign; nearly all actives have a fitted effect of over 65% in size
Target sequence (P80244 whole entry, looked up): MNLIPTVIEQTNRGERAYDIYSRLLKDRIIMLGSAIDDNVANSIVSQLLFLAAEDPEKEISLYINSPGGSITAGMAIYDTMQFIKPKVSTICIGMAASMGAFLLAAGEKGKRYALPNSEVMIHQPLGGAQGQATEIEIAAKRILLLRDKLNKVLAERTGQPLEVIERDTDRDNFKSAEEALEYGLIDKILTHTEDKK
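Buffer: 100 mM Tris/HCl pH8, 100 mM KCl, 0.05% low protease BSA, 2.5% glycerol, 0.01% Tween-20. ClpP 10 microg/mL final; 20 min RT; delta FRET normalized to ADEP and DMSO controls.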
GLP-1R agonist: GLP-1 receptor (human) agonism. P43220. HEK293 GLP-1R CRE-luciferase, luminescence, 4-6 h; cells express a hypersensitive GLP-1R form. Potency, µM (top dose mostly 45.6 µM), inactives show at the top dose activation, usual class: activators. 0.007% of 380,000 active. AID 624172; also: potency is read from the fitted curve at half-maximal effect; % of control where 0% means no effect
Target sequence (P43220 whole entry, looked up): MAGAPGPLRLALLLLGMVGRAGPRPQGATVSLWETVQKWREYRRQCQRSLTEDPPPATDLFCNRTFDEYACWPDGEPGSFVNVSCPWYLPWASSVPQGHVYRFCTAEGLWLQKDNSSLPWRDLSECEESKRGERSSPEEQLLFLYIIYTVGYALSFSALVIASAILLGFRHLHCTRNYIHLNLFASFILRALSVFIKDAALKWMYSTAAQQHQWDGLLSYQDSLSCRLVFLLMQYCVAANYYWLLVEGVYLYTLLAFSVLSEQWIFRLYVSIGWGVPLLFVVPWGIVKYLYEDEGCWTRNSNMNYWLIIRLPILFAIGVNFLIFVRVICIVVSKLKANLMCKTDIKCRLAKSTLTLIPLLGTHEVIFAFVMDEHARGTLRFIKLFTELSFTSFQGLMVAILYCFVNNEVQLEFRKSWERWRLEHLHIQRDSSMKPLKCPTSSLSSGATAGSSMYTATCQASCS
DRD3 antagonist: blocks the human D3 dopamine receptor; D3R cells, DiscoveRx beta-arrestin luminescence, antagonist mode; active compounds read low; P35462; max response, negative = inhibition, %; 2.5% of 360,000 active; in the data active = max response below about -50%; inconclusive = no clear call, values can overlap the other calls; also: % is scaled to controls: 0 for no effect and ±100 for the full control effect
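Cells plated overnight at 1500 cells/well, then exposed to library compounds with dopamine controls for 90 minutes at 37 degrees C. DiscoveRx reagent added for 30–60 minutes at room temperature; luminescence read, quantitative HTS format.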
D3 ag: activates the human D3 dopamine receptor | P35462 | D3R DiscoveRx beta-arrestin cells, luminescence, 90 min | max activation, % | 0.58% of 410,000 active | AID 652048; in the data active = max activation above about 30%; also: 0% is about no effect
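Agonist-mode cell screen: cells plated at 1500/well and incubated overnight at 37 °C, then exposed to library compounds for 90 min at 37 °C. Detection reagent was added for 30–60 min at room temperature, and luminescence was read.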
GLP-1R inv ag: acts as inverse agonist at human GLP-1 receptor; P43220; HEK293 GLP-1R CRE-luciferase, luminescence, 24 h; GLP-1R form is constitutively active; Potency, µM (doses to about 38.3 µM), inactives show at the highest dose activity change, negative = inhibition, hits mostly inhibitors; 1.6% of 410,000 active; AID 624417; also: potency is read from the fitted curve at half-maximal effect; % is scaled to controls: 0 for no effect and ±100 for the full control effect; nearly all actives have a fitted effect of over 55% in size
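HEK293 cells stably co-expressing constitutively active GLP-1R and a cAMP-responsive luciferase reporter were seeded in DMEM with 10% Nu serum, given compounds after 12 h, and incubated 24 h at 37 deg C. Luminescence was then read.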
Numbers without * were called inactive; ? = inconclusive; . = not tested or not shown; [ ] = remark or other dose. Unless noted, calls follow the shape of the dose curve; as a rule, active = well fitted curve in the direction sought with a large enough effect; inconclusive = small, poorly fitted or top-dose-only effect, or another doubt; inactive = no such curve, though single readings can be large; an effect the other way counts as inactive or inconclusive.

SMILES	HEK293 tox	ClpP mod	GLP-1R agonist	DRD3 antagonist	D3 ag	GLP-1R inv ag
CCOC(=O)C1(CCOc2ccccc2)CCN(Cc2cccc(-n3cccn3)c2)CC1	-11.5%	1.9%	-4.5%	-60.4*	-11.0	5.01µM*
N#Cc1nc(COc2ccc(-c3ccccc3)cc2)oc1N1CCC(C(N)=O)CC1	.	-2.6%	.	.	.	.
COc1ccc2c(c1)N(C[C@@H](C)CN(C)C)c1ccccc1S2	.	.	-0.6%[19.8 µM]	.	.	.
O=C1CC(N(CCc2ccccc2)C(=S)Nc2ccccc2)C(=O)N1c1ccccc1 (centres undefined)	-21.1%	1.3%	-33.9%	?	1.4	?
COc1cc2[nH]c(=O)n(CCCCCC(=O)N3CCN(c4cccc(C(F)(F)F)c4)CC3)c(=O)c2cc1OC	1.5%	-10.7%	.	.	6.3	5.3%
CCc1nn2c(=O)c(S(=O)(=O)Nc3ccc(Cl)cc3)c(C)nc2s1	8.2%	0.2%	-3.7%	8.6	2.1	0.5%
O=C(Nc1ccc(Br)cc1)c1ccc(F)c(S(=O)(=O)NC2CCCCCC2)c1	?	-10.0%	.	.	-5.2	3.16µM*
C[C@H]1C[C@@H]2[C@H]([C@@H](O)C[C@@]3(C)[C@H]2CC[C@]3(O)C(=O)COC(=O)CCC(=O)O)[C@@]2(C)C=CC(=O)C=C12	.	.	24.5%	.	1.5	.
Cc1cc(C)cc(NC(=O)c2ccc(CN3CCc4ccccc4C3)cc2)c1	3.9%	-3.1%	-8.9%	-66.8*	-11.2	-16.4%
CC(C)C[C@@H]1Cc2[nH][nH]c(=O)c2[C@H](C)O1	-0.5%	-2.8%	0.4%	33.4	2.9	7.9%
COc1ccc(C2CC(=O)N(CC(=O)Nc3ccc(C(F)(F)F)cc3)c3ccccc3S2)cc1 (centres undefined)	5.2%	3.7%	-7.6%	.	1.2	4.1%
CCN(CC)S(=O)(=O)c1ccc(-c2nnc(SCc3nnc(-c4ccc(C)cc4)o3)n2CC)cc1	-5.0%	0.7%	0.2%	-3.4	2.1	8.9%
O=C(N/N=C/c1ccc(O)cc1O)c1ccc(NC(=O)C2CCCCC2)cc1	8.2%	0.3%	7.9%	4.7	-1.4	?
Cc1cc(C)c(C)c(S(=O)(=O)NCC(=O)NCC2CCCCC2)c1C	17.3%	.	13.1%	-7.5	-11.6	6.31µM*
O=S(=O)(Nc1cccc(-c2ccc(N3CCCCC3)nn2)c1)c1cccs1	-13.6%	-2.7%	.	.	1.0	-16.3%
CC(C)(C)n1ncc2c(=O)n(CC(=O)Nc3ccc(Cl)cc3)cnc21	-21.0%	-0.8%	-4.4%	-53.9*	-14.4	?
COc1ccc(-c2c(C#N)c(N)nc3c2CCc2ccccc2-3)cc1OC	0.0%	12.6µM*	-24.8%	18.9	14.8	?
Oc1ccc(F)c(CN2CCN(c3ncc(Cc4ccccc4)cn3)CC2)c1	-1.3%	-0.1%	.	-10.2	-4.4	?
CN(CC(=O)Nc1ccc(F)c(F)c1F)C(=O)CCN1C(=O)C2CC=CCC2C1=O (centres undefined)	3.6%	-0.8%	0.7%	0.0	3.3	10.4%
COc1cc2ncnc(N3CCN(C(=O)Nc4ccc(Oc5ccccc5)cc4)CC3)c2cc1OC	.	-4.4%	.	.	.	.
O=c1[nH]c2ccccc2c(=O)c2ccccc12	-3.0%	-2.7%	-4.6%	-5.8	-3.9	48.8%
CC(C)=CCc1cc([C@@H]2CC(=O)c3ccc(O)c(CC=C(C)C)c3O2)ccc1O	2.5%	-4.6%	-0.5%	56.3	31.5*	9.2%
COc1ccc(OC)c(/C=N/NC(=O)c2csc3ccccc23)c1	-6.1%	31.6µM*	18.6%	-3.9	-0.5	-3.6%
CCCN(CCC)c1ccc(C2N=C(N)Nc3nc4ccccc4n32)cc1 (centres undefined)	5.1%	-2.3%	.	.	9.0	9.7%
CSc1ccccc1C(=O)C1CCCN(Cc2cnn(-c3ccccc3)c2)C1 (centres undefined)	-16.2%	.	6.9%	-76.4*	-16.9	?
SMILES	HEK293 tox	ClpP mod	GLP-1R agonist	DRD3 antagonist	D3 ag	GLP-1R inv ag
CN1CCCCC1CCN1c2ccccc2Sc2ccc(S(C)=O)cc21 (centres undefined)	-0.6%	5.1%	4.0%	-75.0*	-85.3	-6.0%
Cn1c(=O)cc(OCC(=O)NCc2ccc(F)cc2Cl)c2ccccc21	1.2%	-4.7%	-0.4%	.	-8.0	1.4%
Cc1nc2ccc(NC(=O)N3CCCCC3)cc2nc1C	15.1%	14.1µM*	6.7%	-25.3	-7.7	46.8%
COc1ccc(/C=N/n2c(N)c(S(=O)(=O)c3cccs3)c3nc4ccccc4nc32)cc1OC	7.2%	12.6µM*	-4.0%	-14.3	-0.3	?
CN(C)C(CNC(=S)Nc1cccc(Cl)c1)c1ccccc1 (centres undefined)	2.1%	0.6%	-0.1%	-69.9*	-32.9	?
CCc1nc2ccc(C(=O)N3CCN(C(=O)c4ccco4)CC3)cn2c1N(C)C(=O)c1cccc(OC)c1	2.3%	-1.4%	-0.9%	0.0	-7.6	26.9%
Cc1c(Cl)cccc1NC(=S)N(Cc1cccnc1)Cc1ccccc1Cl	-25.0%	-0.6%	10.0%	-4.3	-7.5	11.2µM*
COc1ccccc1C(=O)NNC1=C(C(=O)C(F)(F)F)CCC1	-12.4%	8.2%	8.9%	-57.0*	-34.1	?
O=C(NCCN1CCN(S(=O)(=O)c2ccccc2)CC1)C(=O)Nc1ccc(F)cc1	-1.4%	.	9.9%	-11.2	-9.7	-11.4%
COc1ccc(-c2cc(C(F)(F)F)n3nc(C(=O)Nc4ccccc4SC)cc3n2)cc1OC	4.9%	-1.5%	-7.8%	.	-3.9	26.6%
COc1cc(C(=O)Nc2ccc(-c3nc4cc(C)ccc4o3)c(O)c2)cc(OC)c1OC	4.7%	28.2µM*	-1.7%	29.7	20.1	?
O=C(NCCCNC(=O)c1cncc(O)c1)c1cncc(O)c1	9.7%	.	-0.9%	-11.8	0.1	-6.5%
Cc1ccc(NC(=O)Nc2nnc(SCC(=O)N3CCC(C)CC3)s2)cc1	?	-0.3%	.	.	7.4	?
CCOc1ccc(NC(=O)CN(C)Cc2ccc3c(c2)OCO3)cc1S(=O)(=O)N1CCCC1	-4.9%	-2.3%	15.5%	-68.2*	-15.0	-18.8%
COc1ccc(C(=O)N/N=C/c2ccc(OC)c(COc3ccc(F)cc3)c2)cc1	3.5%	?	-28.5%	-8.1	-38.5	10µM*
Oc1c(C(c2ccc(F)cc2)N2CCCC2)sc2nc(-c3ccco3)nn12 (centres undefined)	3.4%	-1.0%	.	.	-1.6	2.0%
